High-throughput results from PubChem.
RGS4-Gao reg = human RGS4-Galphao interaction regulation; P09471; Multiplexed bead flow cytometry, RGS4-Galphao binding; actives lie on both sides; binding response (% of control), % at 10 µM; hit rate 0.33% among 220,000; in the data active means binding response below about 49% or above about 150%; inactive means in between;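 further: fluorescent Galphao activated with aluminum fluoride binding bead-coupled RGS4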
Target sequence (P09471 whole entry, looked up): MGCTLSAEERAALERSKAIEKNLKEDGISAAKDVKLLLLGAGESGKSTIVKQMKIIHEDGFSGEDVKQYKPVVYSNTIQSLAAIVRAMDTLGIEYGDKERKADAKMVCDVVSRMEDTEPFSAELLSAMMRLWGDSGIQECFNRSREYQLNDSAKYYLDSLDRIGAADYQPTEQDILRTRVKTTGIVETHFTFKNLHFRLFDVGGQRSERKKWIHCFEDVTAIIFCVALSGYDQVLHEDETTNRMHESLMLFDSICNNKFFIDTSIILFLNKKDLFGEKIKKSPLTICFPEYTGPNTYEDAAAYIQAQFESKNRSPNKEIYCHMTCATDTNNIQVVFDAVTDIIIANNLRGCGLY
GSH fluor = compound fluoresces at 488/530 nm on GSH beads. fluorescence (KMESF) at 10 µM. AID 1776. GSH beads flow cytometry, compound fluorescence 488/530 nm; stronger effect = higher value. hit rate 0.25% among 190,000; in the data active means fluorescence above about 89;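 further: glutathione beads carrying GST-tagged Bcl family fusion proteins plus one bare bead set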
RGS8-Gao reg = regulators of human RGS8-Galphao interaction. P09471. multiplexed bead flow cytometry, RGS8-Galphao binding; actives lie on both sides. response (percent of control binding), % at 10 µM. hit rate 0.34% among 220,000. AID 1423; in the data active means response below about 60% or above about 140%; inactive means in between;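 further: Galphao activated as the GDP aluminium fluoride complex binding bead-coupled RGS8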
RGS16-Gao HTS = regulators of human RGS16-Galphao interaction | AID 1441 | binding response (% of control), % at 10 µM | O15492+P09471 | hit rate 0.38% among 220,000 | bead-based flow cytometry RGS16-Galphao binding, fluorescence; actives lie on both sides;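 further: Galphao activated by GDP with aluminum fluoride before binding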
Target sequence (O15492 whole entry, looked up): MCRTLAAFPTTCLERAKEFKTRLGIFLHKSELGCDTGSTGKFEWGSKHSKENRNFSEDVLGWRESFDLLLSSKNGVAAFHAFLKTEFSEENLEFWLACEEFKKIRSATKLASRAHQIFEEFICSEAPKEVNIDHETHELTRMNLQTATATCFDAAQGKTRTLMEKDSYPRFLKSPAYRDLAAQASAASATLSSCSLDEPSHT
Target sequence (P09471 whole entry, looked up): as the sequence (P09471 whole entry, looked up) above
RGS7-Gao = human RGS7-Galphao interaction regulation; P09471; Multiplexed bead flow cytometry, RGS7-Galphao binding; actives lie on both sides; binding response (% of control), % at 10 µM; hit rate 0.35% among 220,000; AID 1439; in the data active means binding response below about 49% or above about 150%; inconclusive means no clear call, values can overlap the other calls; inactive means in between;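 further: fluorescent Galphao held in activated GDP-AlF4 state binding bead-coupled RGS7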
Avidin bead fluor = avidin bead compound fluorescence profile | Avidin beads, compound fluorescence 488/530 nm, flow cytometry; stronger effect = higher value | fluorescence (KMESF) at 10 µM | hit rate 0.38% among 220,000; in the data active means fluorescence above about 47
RGS4-Gao HTS = modulates binding between human RGS4 and Galphao; RGS4–Galpha-o binding response, % at 10 µM; shares compounds with RGS16-Gao HTS; hit rate 99% among 1,600; multiplexed bead flow cytometry, RGS–Galpha-o binding; AID 1504;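 further: fluorescently labeled Galpha-o bound to GDP with aluminium fluoride binding biotinylated RGS beads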
Biotin-avidin = biotin-avidin bead binding disruption counter-screen; inhibition, % at 10 µM; streptavidin beads, fluorescein-biotin binding, flow cytometry; AID 1783; 1,700 tested, under 10 active; shares compounds with RGS16-Gao HTS;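 active means inhibition above 50%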;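 further: median green fluorescence of gated singlet beads compared with DMSO control wells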
RGS8-Gao confirm = RGS8-Galphao interaction regulation, single point confirmation | shares compounds with RGS16-Gao HTS | bead-based flow cytometry RGS8-Galphao binding, fluorescence; actives lie on both sides | binding response (% of control), % at 10 µM | hit rate 3% among 1,700 | AID 1836; in the data active means binding response below about 72% or above about 130%; inactive means in between;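 further: Galphao activated as GDP AlF4 complex before binding bead RGS8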
RGS7-Gao single = confirmation of regulators of human RGS7-Galphao interaction. bead-based flow cytometry RGS7-Galphao binding; actives lie on both sides. hit rate 7.8% among 1,700. shares compounds with RGS16-Gao HTS. response (percent of control binding), % at 10 µM. AID 1837; in the data active means response below about 75% or above about 130%; inactive means in between;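 further: fluorescent Galphao activated with GDP and aluminum fluoride binding bead-coupled RGS7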
RGS16-Gao single = RGS16-Galphao interaction regulation, single point confirmation. shares compounds with RGS16-Gao HTS. bead-based flow cytometry, RGS16-Galphao binding; actives lie on both sides. response (% of control binding), % at 10 µM. hit rate 4% among 1,700. AID 1838; in the data active means response below about 74% or above about 130%; inactive means in between;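 further: Galphao activated as the GDP aluminium fluoride complex binding bead-coupled RGS16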
RGS4-Gao single = RGS4-Galphao interaction regulation, single point confirmation; hit rate 4% among 1,700; shares compounds with RGS16-Gao HTS; binding response (% of control), % at 10 µM; RGS4-Galphao binding, multiplexed bead flow cytometry; actives lie on both sides; in the data active means binding response below about 74% or above about 130%; inactive means in between
RGS19-Gao conf = RGS19-Galphao interaction regulation, single point confirmation | shares compounds with RGS16-Gao HTS | bead-based flow cytometry RGS19-Galphao binding; actives lie on both sides | response (percent of control binding), % at 10 µM | hit rate 5% among 1,700 | AID 1841; in the data active means response below about 50% or above about 160%; inactive means in between
Numbers stand for hits; 0 = inactive; ? = inconclusive; - = no result given; + = active, no number; [ ] = dose if it differs, or a comment. Only some compounds are listed: those with a hit (about 1.2% of all), similar ones and a draw of the others. Unless noted, how the calls were made is not given here.

SMILES | RGS4-Gao reg | GSH fluor | RGS8-Gao reg | RGS16-Gao HTS | RGS7-Gao | Avidin bead fluor | RGS4-Gao HTS | Biotin-avidin | RGS8-Gao confirm | RGS7-Gao single | RGS16-Gao single | RGS4-Gao single | RGS19-Gao conf
Cn1c(=O)oc2cc(S(=O)(=O)N3CCCC(C(=O)N4CC=C(c5ccccc5)CC4)C3)ccc21 (stereo not given) | 0 | 0 | 0 | 0 | 0 | 0 | - | - | - | - | - | - | -
Cc1ccc(C)n1-c1cccc(N)c1 | 49.3 | 0 | 0 | 0 | 0 | 0 | - | 0 | 0 | 0 | 0 | 0 | 0
CCOC(=O)N1CCN(C(=O)C2CCN(C(=O)c3cc(OC)cc(OC)c3)CC2)CC1 | 0 | 0 | 0 | 205.1[activator] | 0 | 0 | 123.2 | 0 | 0 | 0 | 0 | 0 | 0
C/C(=N/NC(=O)CCC(=O)Nc1cccc(Cl)c1)c1ccc(C)cc1 | 0 | 0 | 0 | 0 | 0 | 0 | - | - | - | - | - | - | -
Cc1cc(C)n(C(=O)COc2ccc([N+](=O)[O-])cc2)n1 | 0 | 0 | 0 | 0 | 0 | 0 | - | - | - | - | - | - | -
COc1ccc([N+](=O)[O-])cc1NC(=O)Cc1ccc(C)cc1 | 0 | 0 | 0 | -0.2 | 0 | 0 | 84 | 0 | 0 | 0 | 0 | 0 | 0
Cc1ccc(N2CCN(CCc3nc4cc(NS(C)(=O)=O)ccc4n3C)CC2)cc1 | 0 | 0 | 147.1[activator] | 0 | 0 | 0 | 120.0 | 0 | 0 | 0 | 0 | 0 | 0
CCOc1ccc2nc3c(cc2c1)CN(CCCO)C(=NCCOC)S3 | -8.3 | 0 | 7.0 | -10 | -5.5 | 0 | - | 0 | 0 | 0 | 0 | 0 | 0
Cc1cc(C)nc(NC(=NCCc2c[nH]c3ccccc23)NC(=O)Nc2ccc(Cl)c(Cl)c2)n1 | 0 | 0 | 0 | 13 | 0 | 0 | 108 | 0 | 0 | 0 | 0 | 0 | 0
Cc1[nH]n(-c2ccccc2)c(=S)c1C=Nc1cccc([N+](=O)[O-])c1 | 0 | 0 | 0 | 19.0 | 0 | 0 | 94.9 | 0 | 54.3 | 0 | 5.9 | 0 | 9.1
COCCN1Cc2cccc(C(=O)NCc3ccccn3)c2C1=O | 0 | 0 | 0 | 0 | 0 | 0 | - | - | - | - | - | - | -
CC1CN(S(=O)(=O)c2ccc(C(=O)Nc3nnc(-c4ccccn4)o3)cc2)CC(C)O1 (stereo not given) | 15.3 | 0 | 12.5 | 9.5 | -18.3 | 0 | - | 0 | 0 | 0 | 0 | 0 | 0
CCCCCNCc1ccc(OCc2ccc(Cl)nc2)c(OC)c1 | 0 | 0 | 0 | 266[activator] | 0 | 0 | 116 | 0 | 0 | 0 | 0 | 0 | 0
Cc1nn(CC(=O)N2CCc3ccccc3C2)c(C)c1[N+](=O)[O-] | 0 | 0 | 0 | 0 | 0 | 0 | - | - | - | - | - | - | -
Cc1nn(-c2ccccc2)c(C)c1/C=N/NC(=O)CSc1nnc(SCc2ccc(Cl)cc2)s1 | 0 | 0 | 0 | 0 | 157[activator] | 68 | 108 | 0 | 0 | 0 | 0 | 0 | 0
O=C(OCCN1C(=O)c2ccccc2C1=O)c1cccs1 | 0 | 0 | 0 | + | 0 | 0 | 130 | - | - | - | - | - | -
Cc1cc(C)n(C(N)=NC(=O)c2ccc([N+](=O)[O-])cc2)n1 | 35 | - | 54 | 0 | ? | 0 | - | 0 | 0 | 0 | 0 | 0 | 0
Cc1cc(OCC(=O)Nc2ccccc2F)nc(C(C)C)n1 | 0 | 0 | 0 | 0 | 0 | 0 | - | - | - | - | - | - | -
COc1ccc(NC(=S)N(Cc2ccccn2)Cc2ccccc2Cl)cc1 | 0 | 0 | 0 | 0 | 0 | 0 | - | - | - | - | - | - | -
COc1cccc(C2C(C(=O)c3cc4cccc(OC)c4o3)=C(O)C(=O)N2c2cc(C)on2)c1OC (stereo not given) | -0.4 | 0 | 34 | 1.2 | 11 | 0 | - | 0 | 0 | 0 | 0 | 0 | 0
